# From PubChem
# Dicer inh: blocks human Dicer maturation of pre-miR-21; Q9UPY3; cat-ELCCA pre-miR-21 Dicer processing, chemiluminescence; stronger effect = higher value; z-score at 25 µM; AID 1347074; 6% of 47,000 active; in the data active means z-score above about 3, passing the limit was not always enough;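 further: plate controls were vehicle for no effect and no enzyme for full effect; higher signal means more uncleaved substrate so more Dicer inhibition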
# Starred values were filed as active, the others as inactive. This is one part of a sample in which hits are shown more often than they occur.
SMILES,Dicer inh
Cn1c(=O)c2c(nc(Oc3ccc(Br)cc3Br)n2Cc2ccccc2)n(C)c1=O,-0.77
O=C1CCC(c2ccccc2)C(O)=C1C=Nc1ccc(Cl)cc1 (configuration not stated),1.6
CCCNS(=O)(=O)c1ccc(C)c(-c2nnc3c4ccccc4c(C)nn23)c1,4.3*
CCCCCN1C(=O)c2cccc3cccc(c23)C1=O,-0.15
O=C(c1ccccc1)c1c(O)c(-c2ccccc2)c(=O)n(-c2ccccc2)c1-c1ccccc1,-0.06
COc1c(Br)csc1-c1nc(-c2ccc(C(F)(F)F)cc2)no1,-0.15
O=c1cc(CSc2nnc(SCC3CC3)s2)c2ccc(O)cc2o1,-0.54
COc1ccc(OC(C)c2nc(-c3ccc(Cl)cc3)no2)cc1 (configuration not stated),2.4
Cc1cc(C)c2nc(-c3ccc(C(F)(F)F)cc3)oc(=O)c2c1,-1.3
Cc1ccc(F)cc1S(=O)(=O)Nc1ccc2c(c1)OCC1CCCN21 (configuration not stated),6.5*
COc1cccc(-c2nn3c(-c4ccccc4Cl)nnc3s2)c1,-0.38
Nc1cccc(-c2nc3ccc(N)cc3[nH]2)c1,-1.6
CN1CCN(Cc2c(O)ccc3c(=O)c(-c4ccccc4)coc23)CC1,2
Cn1c2c(c(=O)n(C)c1=O)CN(CCCCCCO)CN2,-2.1
CCCCCCCCO[C@@H]1O[C@H](CO)[C@@H](O)[C@H](O)[C@H]1O,-0.42
O=C1S/C(=C\c2ccc(F)cc2)C(=O)N1c1ccccc1,1.3
CC12CC(=O)C3c4ccc(O)cc4CCC3C1CCC2O (configuration not stated),-0.89
NC(=O)c1c(NC(=O)c2ccc(S(=O)(=O)N3CCCC3)cc2)sc2c1CCCC2,3.4*
c1ccc2sc(NC3=NCN(Cc4ccc5c(c4)OCO5)CN3)nc2c1,2.8
COc1ccc(C2Oc3ccccc3C3CC(c4ccccc4O)=NN32)cc1 (configuration not stated),5.3
O=c1[nH]c2sc(-c3ccccc3)cc2c(=O)n1-c1ccccc1,2.1
Cc1onc(-c2c(F)cccc2Cl)c1C(=O)OCc1sccc1-n1c(C)ccc1C,1.2
COc1ccc(-c2coc3cc4oc(=O)c5cc(OC)ccc5c4cc23)cc1,3.8*
CCOc1cc(C2C(C(=O)OC3CCCCC3)=C(C)NC3=C2C(=O)CC(C)(C)C3)ccc1OC(C)=O (configuration not stated),5.4*
Cc1n[nH]c(=S)n1/N=C\c1ccco1,1.9
SMILES,Dicer inh
CCOc1cc(C2c3c(oc4ccc(C)cc4c3=O)C(=O)N2Cc2ccc(OC)cc2)ccc1O (configuration not stated),3.1*
O=S(=O)(c1ccc(-c2ccccn2)s1)N1CCCC1c1ccc(F)cc1 (configuration not stated),0.04
O=C(COc1ccccc1Br)c1ccc(O)cc1O,3.2*
O=C(NCc1ccccn1)c1cc2n(n1)C(C(F)(F)F)CC(c1ccco1)N2 (configuration not stated),0.16
CCOC(=O)C(NC(=O)c1cccc(C)c1)(Nc1cc(C)ccn1)C(F)(F)F (configuration not stated),-1.8
CCCSc1nnc2c(n1)OC(c1ccc(C(=O)O)cc1)Nc1ccccc1-2 (configuration not stated),0.57
COc1cc(CCc2cc(OC)c(C)cc2OC)c(OC)cc1C,-1.8
Cc1ccc(C(NC(=O)C(C)C)c2cc(Cl)c3cccnc3c2O)cc1 (configuration not stated),1.7
COc1ccc(C2CC(=O)C3=C(C2)Nc2ccccc2N(C(=O)C2CC2)C3c2cccnc2)cc1OC (configuration not stated),-0.58
COc1ccccc1-n1cnc2cc(Nc3nnc(C)c4ccccc34)ccc21,-0.27
CCCN1C(=O)C2(/C(=C(/O)c3ccc(F)cc3)C(=O)C(=O)N2CCCOC)c2ccccc21 (configuration not stated),3.6*
O=C1C2CCCCC2C(=O)N1c1cccc(O)c1 (configuration not stated),0.83
COC(=O)C1=C(C)Nc2nc3ccccc3n2C1c1sccc1C (configuration not stated),-0.1
NC(=O)c1oc2ccccc2c1NC(=O)c1cccc(Br)c1,0.22
C=CCOc1ccc(/C(O)=C2/C(=O)C(=O)N(CCOC)C23C(=O)N(CC)c2ccccc23)cc1 (configuration not stated),-0.44
CCN(C(=O)c1cnccc1C(F)(F)F)c1nc2cc(Cl)ccc2s1,-1.1
O=S(=O)(c1ccc(NC(=S)NC2CCCC2)cc1)N1CCCCC1,1.8
C=C(C)CC1C(=O)N(C(=O)c2c(Cl)cccc2Cl)N=C1C (configuration not stated),3.4*
CC(=O)/C(=C\N(C)C)SCc1ccccc1C,-1.3
Cc1cc(Cl)ccc1NC(=S)NNC(=O)c1ccccc1Cl,-1.4
CC12C=CC(C)(O1)C1C(=O)N(c3ccc(-c4ccccc4)cc3)C(=O)C12 (configuration not stated),1.5
CNc1ncnc(NNC(=O)Nc2ccc(Cl)cc2)c1[N+](=O)[O-],4.5*
CC(C)(C)c1ccc(-c2cc(NS(=O)(=O)c3ccccc3)n[nH]2)cc1,-7.1
CCCCNC(=O)OCCSc1ccc(C#N)cc1[N+](=O)[O-],0.02
CCOc1ccc(Nc2cc(C)nc3ccc(OC)cc23)cc1,2.9
SMILES,Dicer inh
CCOC(=O)c1cnn(C(=O)Cc2ccsc2)c1N,-1.5
Cc1ccc(/C(C#N)=C2C=C/C(=N\O)C(Cl)=C\2)cc1,2.6
CCCCCCc1c(O)nc(SCCN(C)C)[nH]c1=O,0.69
O=C1C(=O)N(CCN2CCOCC2)C(c2cccs2)/C1=C(\O)c1ccccc1 (configuration not stated),1.3
COc1cccc(-n2cc(-c3ccc(F)cc3)nc2SCC(=O)c2cccs2)c1,-1.7
S=C(NNC(=S)NC1CC2CCC1C2)NC1CC2CCC1C2 (configuration not stated),1.9
Cc1ccc(C2C3=C(CC(c4ccc(Cl)cc4)CC3=O)Nc3ncnn32)cc1 (configuration not stated),0.34
COc1ccc([N+](=O)[O-])c(OC)c1C(=O)NCC1CC1,4.9*
O=C(Nc1ccccc1)Oc1cccc(N2CCOCC2)c1,3.3*
Clc1ccc(-c2csc(Cc3ccccc3)n2)cc1,-0.8
O=C(NC(=S)Nc1ccccc1Cl)c1cnn2c(C(F)(F)F)cc(C(F)(F)F)nc12,0.93
O=C(Cn1nnc(-c2ccc3c(c2)OCO3)n1)Nc1ccc(F)c(F)c1,2.5
C=CCN1C(=O)C2(/C(=C(/O)c3ccc(F)cc3)C(=O)C(=O)N2CCCOC)c2ccccc21 (configuration not stated),-0.04
Cc1c(C#N)c(Sc2cccc(C(F)(F)F)c2)nc2ccccc12,-1.1
CCOC(=O)Nc1nc2ccccc2[nH]1,-1
CC(C)(C)C1CCC(OC(=O)Cn2cnc([N+](=O)[O-])n2)CC1 (configuration not stated),3.1*
CCOC(=O)c1c(C)n(C)c2cc(-c3ccc(CC)cc3)c(O)cc12,3.5*
COc1ccc(NC(=O)Nc2c(C)noc2-c2ccccc2)cc1,1.5
COC(=O)c1cn(C(=O)COc2ccc(Cl)cc2)c2ccccc12,0.02
O=C(Nc1ccc2ccccc2c1)Nc1ccccc1C(=O)NCC1CC1,2.8
C/C(=N\Nc1c(Cl)cccc1Cl)c1sc(CCn2cccc(C(F)(F)F)c2=O)nc1C,-0.03
c1ccc2c(c1)CCCc1cc(NCCN3CCOCC3)nnc1-2,0.37
CSC(=CC(=O)c1ccc(Cl)cc1)SC,-0.68
COc1ccc(NC(=O)c2sc3nc4c(cc3c2N)CCCCC4)cc1,-0.02
CCOC(=O)c1cc2cc(OCc3ccccc3)ccc2n1C(=O)c1ccccc1C(=O)O,3.1*
